Measurements reported in publication PMC7819943, “Rice protein-binding microarrays: a tool to detect cis-acting elements near promoter regions in rice”.
The full ranking holds about 39,000 sequences; the median of “fluorescence intensity (a.u.)” is about 4,300, and the highest 2% start at about 39,000. This excerpt belongs to a sample that is enriched for the highest values.

These sequences were tested against T1, OsSMF1 (Oryza sativa, UniProt Q6ZLB0 1-436) (assay: protein-binding microarray (RPBM); PBS, 2% BSA, 51.3 ng/ul salmon testes DNA, 50 uM zinc acetate, 200 nM TF, 25 C, 1 h; high values mean tight binding). Details: protein: recombinant; tags: N-terminal polyhistidine and DsRed monomer fusion (pET32a); chain copies: 2; label: CyDye5-dUTP incorporated in the synthesized complementary strand; 3' TTTTT single-stranded linker to array surface; dsDNA, one strand shown.
T1 sequence: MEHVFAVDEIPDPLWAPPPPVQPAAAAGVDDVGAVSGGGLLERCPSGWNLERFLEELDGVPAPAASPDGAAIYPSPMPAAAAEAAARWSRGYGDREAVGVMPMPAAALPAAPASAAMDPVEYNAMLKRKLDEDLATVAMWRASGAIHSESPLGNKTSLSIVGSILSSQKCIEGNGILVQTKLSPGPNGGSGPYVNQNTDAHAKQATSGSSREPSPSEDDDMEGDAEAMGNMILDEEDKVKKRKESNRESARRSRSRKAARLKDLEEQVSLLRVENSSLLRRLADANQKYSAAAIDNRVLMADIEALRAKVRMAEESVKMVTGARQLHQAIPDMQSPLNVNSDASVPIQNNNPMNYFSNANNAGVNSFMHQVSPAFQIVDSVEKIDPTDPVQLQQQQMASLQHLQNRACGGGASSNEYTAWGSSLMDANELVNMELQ
How it was run: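 Binding signal here means per-feature fluorescence intensity in arbitrary units. The values were read on an Axon 4000B scanner after a custom Agilent array, double-stranded by primer extension with Cy5-dUTP, was incubated with 200 nM protein at 25 °C for 1 h in PBS with 2% BSA, salmon testes DNA and 50 µM zinc acetate, then washed. The proteins were transcription factors with an N-terminal polyhistidine tag and DsRed, expressed in E. coli BL21-CodonPlus and purified on Ni–NTA.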

Row | Sequence | binding signal
1 | GCGCCGCTCCGTGTCCCTCCCAATCCGAACCGTTTCGCGCCGGAGTCACCTAGTGCAG | 3500 fluorescence intensity (a.u.)
2 | CCGAGCCACGTCGCGCCGCCGCCGCTGCTGTGCCGCCGCGCGGAGTCACCTAGTGCAG | 5650 fluorescence intensity (a.u.)
3 | GAATGAATTGAAACAGACAATGCACACGCTTAGTCCATGACGGAGTCACCTAGTGCAG | 28800 fluorescence intensity (a.u.)
4 | TTAACCCCGTCACGTCACCTCTCTCTCTCTCTACCGTCTCCGGAGTCACCTAGTGCAG | 9720 fluorescence intensity (a.u.)
5 | TTTTATGTATGTATTCAAATATTTCGATGTGACGGAATTTCGGAGTCACCTAGTGCAG | 4210 fluorescence intensity (a.u.)
6 | AGCTTCATCTGCAATCCTCCGCTGATCTCTCCCTGTCCGGCGGAGTCACCTAGTGCAG | 3940 fluorescence intensity (a.u.)
7 | CAGTGACTCCTCTCCTACGTAGGCGCCACGTCAGCAAAACCGGAGTCACCTAGTGCAG | 20900 fluorescence intensity (a.u.)
8 | ATTAGATTTACCGCAAACAATGACGTCCTCCCTGCCTGGACGGAGTCACCTAGTGCAG | 4900 fluorescence intensity (a.u.)
9 | TCATTTCTAATGTAAATTATCTTTTGCGTAAGTAATTTCTCGGAGTCACCTAGTGCAG | 3230 fluorescence intensity (a.u.)
10 | CCATCACCTCGTCGTCCCCGTCACCGCGCCTCTCCCGCTGCGGAGTCACCTAGTGCAG | 3780 fluorescence intensity (a.u.)
11 | GTAGTCGTAATGTCATCGTCATCGACATCGATGTGTTGCTCGGAGTCACCTAGTGCAG | 4940 fluorescence intensity (a.u.)
12 | AGCTTCGGTTTTCTTACTCAGCACAACGGGGTGGTGGCGCCGGAGTCACCTAGTGCAG | 5360 fluorescence intensity (a.u.)
13 | TGACATGTGGGGCCCACGCTGACTCAGCCGCCACGTCAGACGGAGTCACCTAGTGCAG | 19600 fluorescence intensity (a.u.)
14 | ACACTACCAATAGCTGGTACTTATTCAGCACAATAAGCTACGGAGTCACCTAGTGCAG | 46400 fluorescence intensity (a.u.)
15 | CCCATAACTGAATTGTTAATTTTGTCACGCGAGCAACGCACGGAGTCACCTAGTGCAG | 19300 fluorescence intensity (a.u.)
16 | ATCAGCAAGAATGCGAGGGAGACGGCGGAGAGCTCGGGAACGGAGTCACCTAGTGCAG | 43000 fluorescence intensity (a.u.)
17 | GCTGCACGGCCGCGGCGTGGCGCTGACGGCGACGGTGAGGCGGAGTCACCTAGTGCAG | 5740 fluorescence intensity (a.u.)
18 | TCATCTGGTACAAAATATATAGGACATCAATCATGGGGAACGGAGTCACCTAGTGCAG | 26200 fluorescence intensity (a.u.)
19 | TATTACCACGTAGGCGCCACGTGGCGCCACGTCAGCAAAACGGAGTCACCTAGTGCAG | 42100 fluorescence intensity (a.u.)
20 | CGCCTCTGCGGTCTCCTTCGTCACCCGCGCGTCAACCAACCGGAGTCACCTAGTGCAG | 4290 fluorescence intensity (a.u.)
21 | AAGGTAGGTTGTAGAACTGATGATCTGTCAATGGTGAAATCGGAGTCACCTAGTGCAG | 4940 fluorescence intensity (a.u.)

Row | Sequence | binding signal
22 | GTATCCATATATCCGATATGACACGCCAAAACTTTACACCCGGAGTCACCTAGTGCAG | 4870 fluorescence intensity (a.u.)
23 | TATGTTGAGTTTGAATTTGTATATTTATGAAATGGCATATCGGAGTCACCTAGTGCAG | 33000 fluorescence intensity (a.u.)
24 | TTAGACACGTAGGTGCCATGTCAGCCAAAACCACCGAGGGCGGAGTCACCTAGTGCAG | 17100 fluorescence intensity (a.u.)
25 | TTTGCGATGCTGACTGGTCTGAGAGCCTTGATCCGATGGTCGGAGTCACCTAGTGCAG | 44800 fluorescence intensity (a.u.)
26 | CAATGCTAGCCGCGCAATCTGCGCGGGCCACCATGCTATTCGGAGTCACCTAGTGCAG | 3430 fluorescence intensity (a.u.)
27 | TAACACAACTATTTACTCAGCTCACGTGTTTCATTAACAACGGAGTCACCTAGTGCAG | 3340 fluorescence intensity (a.u.)
28 | ACCAAACATTACCTAATGCAATCGAACTATCGAAGACATGCGGAGTCACCTAGTGCAG | 3700 fluorescence intensity (a.u.)
29 | CACCTCCCCTTCCCATCCCAACCGGCCAACCCTCCCCACCCGGAGTCACCTAGTGCAG | 13900 fluorescence intensity (a.u.)
30 | TTTGTCCTACGTGGCGTACGCGTGGCAATCCAGTCATAATCGGAGTCACCTAGTGCAG | 20400 fluorescence intensity (a.u.)
31 | CCTCTCCAGTACGCGTCGCCCCGCCACGTCAGCGACTGGCCGGAGTCACCTAGTGCAG | 41600 fluorescence intensity (a.u.)
32 | CAATAAACCGGTGGTTGGACCGGTCCAACCAATAAACCAGCGGAGTCACCTAGTGCAG | 43900 fluorescence intensity (a.u.)
33 | GGGCTCCATAATAGAGTGCCACACTAGCATGTTACGATATCGGAGTCACCTAGTGCAG | 3510 fluorescence intensity (a.u.)
34 | GACAAAGTCACACTGTCACACGTATTACCGGTTACAAACTCGGAGTCACCTAGTGCAG | 3940 fluorescence intensity (a.u.)
35 | GATCGTACATGTTCACATAAACACCCACGACACTACCCTACGGAGTCACCTAGTGCAG | 18400 fluorescence intensity (a.u.)
36 | TATTTCTTCACCTTTAGTCATGTCACCTCTCACTTCACACCGGAGTCACCTAGTGCAG | 5120 fluorescence intensity (a.u.)
37 | GGTTGAGTGACGCGCTATTTCTGGTATTGCGTATGAAGGGCGGAGTCACCTAGTGCAG | 3520 fluorescence intensity (a.u.)
38 | CCGGGGTGTCAGAAATCCAGGCCCACCCGTCAGCGACGCGCGGAGTCACCTAGTGCAG | 4130 fluorescence intensity (a.u.)
39 | GCGGTCGGGCCGGCCCAGGAAATACCAGGCGACGTGGCGGCGGAGTCACCTAGTGCAG | 8410 fluorescence intensity (a.u.)
40 | ATGCACACACATACAACGAAAACCAGAGATCAACAGGTGCCGGAGTCACCTAGTGCAG | 45100 fluorescence intensity (a.u.)
41 | TTACCCTTAGTCATTTGACCCTATTACATGTGGGACCCACCGGAGTCACCTAGTGCAG | 3900 fluorescence intensity (a.u.)
42 | ACATACATATATATATATATATATACATACATATATATATCGGAGTCACCTAGTGCAG | 3740 fluorescence intensity (a.u.)
